Measurements: the OligoGym collection

Molecular target: AKR1C4
Assay: pooled miR-30 sensor sort-seq; sequence = guide strand
Conditions: shRNA
Note: reference of the scale not given here.

| Sequence | sensor-assay potency score (higher = more potent) |
| --- | --- |
| TTGTGTTTCTTTGCTAAGGCAC | -0.225 |
| TTGGTAGTGGCGTCTCACCTGG | -0.771 |
| TTGCTAAGGCACAAAGAACTGG | -0.934 |
| TTATTGTATAAATAAGCAGAAT | -1.48 |
| TTTCATATCCTCTGATGTCAAC | -1.3 |
| TTTGGTGACCTCTACAGCTCTG | 0.239 |
| TTCATCTTTTGGTAGTGGCGTC | -0.396 |
| TTCTGTTTAGACCATCTAGAAC | -1.64 |
| TAGACCATCTAGAACTTTCATA | -0.398 |
| TATCCTCTGATGTCAACTGGAA | -0.803 |
| ATCATTTAGCTCTACACGCTGA | -0.425 |
| TACTTTTCCATTTTCATCTTTT | -0.351 |
| TTTGTTTGTGTTTCTTTGCTAA | 0.179 |
| TTGTTTGTGTTTCTTTGCTAAG | -1.47 |
| ATATCCTCTGATGTCAACTGGA | -0.353 |
| TAAGGATGACATTCTACCTGGT | 0.727 |
| AAAACCTGGATGTTCTCTCTGA | 0.359 |
| AACATATCGATAATTTCTGTTT | -1.09 |
| TTCAGTGAGCTTTCCAAGGCTG | 0.323 |
| TTGGTGACCTCTACAGCTCTGT | 0.122 |
| AATCCATGACAACATATCGATA | -1.75 |
| TAGAACTTTCATATCCTCTGAT | 0.539 |

Molecular target: AKT3
Assay: as above
Conditions: shRNA

| Sequence | sensor-assay potency score (higher = more potent) |
| --- | --- |
| TTGTCTTTCTTTTATGATGGGT | -0.0312 |
| TTTATCATATACATCTTGCCAG | 0.12 |
| TATAACAGTAGTCCACTGGAGA | -0.667 |
| TTTAAAAGGAGGTACAAGCTTT | -0.528 |
| TATTGTAATAGTCTGAGCTGTA | 0.29 |
| TAGTCCACTGGAGACATCTGAT | -0.68 |
| TTGTAGAAAGGTAACCTCCCAC | -0.166 |
| TTATCTTCTAACACCTCTGGTG | -0.243 |
| TATCTTCTAACACCTCTGGTGC | -0.701 |
| TTATCATATACATCTTGCCAGT | -1.09 |
| TAGTCTGAGCTGTAAATTCTTC | -1.06 |
| TTATTGTAATAGTCTGAGCTGT | -0.326 |

Molecular target: ALAD
Assay: as above
Conditions: shRNA

| Sequence | sensor-assay potency score (higher = more potent) |
| --- | --- |
| TGATAGGCTGTATGTCATCAGG | -1.65 |
| TGGATTGCCTCAATAGCTGGGG | -0.361 |
| TTGACTTAGCTGCATCCCGGAA | -1.25 |
| TTTAAAGTTCTAGTTCTTGGGC | -0.0518 |
| TCCTTGGGAACTCTGCTGGGGA | -1.34 |
| TACCACCTGACATCCTGCCTTG | -0.254 |
